| Binder | selected by phage display (YES1 90-152, P07947) | selected by phage display (ZMYND11 480-602, Q15326) |
| --- | --- | --- |
| PLPPPPPLPKIQPLEP [ZBTB21, Q9ULJ3] | confidence 2 (active) |  |
| LPSAESLSRRPLPALP [EFS, O43281] | confidence 3 (active) |  |
| SRALPATPQLPSRSGV [WIPF1, O43516] | confidence 3 (active) |  |
| TKTPPRDLPTIPGVTS [EIF4EBP1, Q13541] | confidence 3 (active) |  |
| LISDLDEGPPVLTPVE [ZHX1, Q9UKY1] |  | confidence 4 (active) |
| QPLPPAPTSVPPAAFP [PER1, O15534] | confidence 2 (active) |  |
| EQALPPHLEPAWPQGL [HOMEZ, Q8IX15] |  | confidence 4 (active) |
| LPLPPLPGAGIPPPPP [FMN2, Q9NZ56] | confidence 2 (active) |  |
| PTPSSPLPSVPVSVPA [PLEKHN1, Q494U1] | confidence 3 (active) |  |
| DKTSSIQSRPLPSPPK [BCAR1, P56945] | confidence 2 (active) |  |
| TFRWTSLTRELPPPPP [KMT2B, Q9UMN6] | confidence 2 (active) |  |
| MPELERSQYPMEWGKT [SGMS1, Q86VZ5] |  | confidence 2 (active) |
| PGRGLPQLPSSAYSVD [ST5, P78524] | confidence 4 (active) |  |
| MPQLDAAGDRLELRSE [C2orf81, A6NN90] |  | confidence 2 (active) |
| DSRDQMPVLEKAIDLP |  | confidence 2 (active) |
| KDRPLPPAPLSPAPGP [MAP1A, P78559] | confidence 3 (active) |  |
| EPEYPREPPRLEPQPY [UBN2, Q6ZU65] |  | confidence 2 (active) |
| GMLEMPDLRDGSNVIV [DSG1, Q02413] |  | confidence 3 (active) |
| PPMPQLTPQIPLTGFV [ABI1, Q8IZP0] |  | confidence 2 (active) |
| ENPPSYYSIFNYGRTP [TMEM171, Q8WVE6] |  | confidence 3 (active) |
| DMPELFPSKTAHVTDQ [ETAA1, Q9NY74] |  | confidence 2 (active) |

| Binder | selected by phage display (YES1 90-152, P07947) | selected by phage display (ZMYND11 480-602, Q15326) |
| --- | --- | --- |
| LPSLPLEPSLLSGVVQ [LRP10, Q7Z4F1] | confidence 2 (active) |  |
| MPNLARMPSTTAISSN [SLAIN1, Q8ND83] |  | confidence 2 (active) |
| LPPPPPPDRPYSVGAE [CBL, P22681] | confidence 4 (active) |  |
| TPPVQGLEPPVLEAME [I3L1I5] |  | confidence 4 (active) |
| FERENEGMPSLIAESN [ARID4A, P29374] |  | confidence 2 (active) |
| DSINPPALVHVHMQGQ [ZSCAN4, Q8NAM6] |  | confidence 3 (active) |
| SMHRDGPPLLENAHSS [SOS1, Q07889] |  | confidence 2 (active) |
| VDFDPSTPPKLMPFSN [LZTS1, Q9Y250] |  | confidence 2 (active) |
| FAGLPLPLPPTSQGLS [PROSER1, Q86XN7] | confidence 3 (active) |  |
| QQTPPKLTAYLPAMSE [PDPK1, O15530] |  | confidence 2 (active) |
| RLSLEGLPSLPSMHEY [IRS2, Q9Y4H2] | confidence 3 (active) |  |
| QMPRLVAEESNRGSTT [MORC4, Q8TE76] |  | confidence 3 (active) |
| PQKEGERALPSIPKLA [PTK2, Q05397] | confidence 3 (active) |  |
| AAVGVSKPLPSVPPSI [MADD, Q8WXG6] | confidence 2 (active) |  |
| EGIPVLEAQNGKLEVV [ATAD2B, Q9ULI0] |  | confidence 2 (active) |
| APTLPLPPPPGFPPLP [SETD1B, Q9UPS6] | confidence 3 (active) |  |
| TLTDLPLLPGVPMAGD [LRRC46, Q96FV0] | confidence 2 (active) |  |
| SLQNPPVLIAQPDHSY [SEC16A, O15027] |  | confidence 2 (active) |
| TAGPGRPLPQRPMPDQ [ZFHX2, Q9C0A1] | confidence 2 (active) |  |
| SPPTLAPATASPPTTA [MLXIPL, Q9NP71] |  | confidence 2 (active) |
| NESENSRSMPKLEIFE [ZNF165, P49910] |  | confidence 3 (active) |

| Binder | selected by phage display (YES1 90-152, P07947) | selected by phage display (ZMYND11 480-602, Q15326) |
| --- | --- | --- |
| QLGDLPPKPQLSDLPP [ASAP1, Q9ULH1] | confidence 2 (active) |  |
| AAPTLGHRTLPLLPSL [PRRT4, C9JH25] | confidence 2 (active) |  |
| SELKTMPNLQPISALP |  | confidence 4 (active) |
| TSTLPPLPLPPLLPGD [CDK12, Q9NYV4] | confidence 3 (active) |  |
| EEETKEMPKLQAELAD [ZBTB38, Q8NAP3] |  | confidence 4 (active) |
| HSTGEQPPQLSLATRV [LPIN1, Q14693] |  | confidence 3 (active) |
| ELPLLPPPPSLPTIGA [SETD5, Q9C0A6] | confidence 3 (active) |  |
| IQSIPLPPTTHTRLPA [TSHZ1, Q6ZSZ6] | confidence 2 (active) |  |
| VPVLEPQLPGSVFDPI [BRD4, O60885] |  | confidence 2 (active) |
| QGSGPGEVLPPLLQLE [AATK, Q6ZMQ8] |  | confidence 2 (active) |
| NQQKALPPPPASIPPP [FMN1, Q68DA7] | confidence 2 (active) |  |
| TVELEEKRFRTLPLVP [ELL3, Q9HB65] | confidence 3 (active) |  |
| QPAVFPPSFRELPPPP [IFT52, Q9Y366] | confidence 4 (active) |  |
| SAISEVTQPPSYEDAV [MYOCD, Q8IZQ8] |  | confidence 3 (active) |
| QLLMPTLESETEAAVP [PPRC1, Q5VV67] |  | confidence 4 (active) |
| SERELPQPPPLLSPQN [SAMD11, Q96NU1] | confidence 4 (active) |  |
| ELEMPVLKSSLALGLE [PPP1R35, Q8TAP8] |  | confidence 4 (active) |
| QQQQQQLPALPPTPQQ [R3HDM2, Q9Y2K5] | confidence 2 (active) |  |
| NLEVKSLRALPATPAL [PDE4DIP, Q5VU43] | confidence 2 (active) |  |
| LQRTLPSVPPDTKLSK [TCF24, Q7RTU0] | confidence 2 (active) |  |

Source: paper PMC8769072, “Proteome‐scale mapping of binding sites in the unstructured regions of the human proteome” (Molecular Systems Biology, 2022)

Chain of ZMYND11 480-602, Q15326 (Q15326 480-602): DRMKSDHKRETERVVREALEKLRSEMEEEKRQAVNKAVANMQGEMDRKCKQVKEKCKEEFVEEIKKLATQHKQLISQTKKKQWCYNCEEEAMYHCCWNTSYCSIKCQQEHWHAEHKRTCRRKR
Chain of YES1 90-152, P07947 (P07947 90-152): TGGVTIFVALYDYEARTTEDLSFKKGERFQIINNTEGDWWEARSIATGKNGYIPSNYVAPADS
